MEKK2 WT-MEK5 = modulators of MEK5 binding to wildtype MEKK2, primary screen, biochemical, multiplex bead flow cytometry, Alexa488-MEK5 | Alexa488-MEK5 binding to MEKK2 WT; actives lie on both sides | binding response (% of control), % at 10 µM | actives 1.1% (n = 290,000) | AID 1531, 2009; in the data active = binding response below about 67% or above about 130%
MEKK2mut PB1 HTS = MEK5 binding signal on mutant MEKK2 PB1, primary screen, biochemical, multiplex bead flow cytometry, Alexa488-MEK5 | Alexa488-MEK5 binding to MEKK2 mutant | percent response, % at 10 µM | actives 0.35% (n = 290,000); in the data active = percent response above about 24%, passing the limit was not always enough
MEKK3 PB1 HTS = modulators of MEKK3-MEK5 PB1 binding, primary screen, biochemical, wildtype MEKK3, multiplex bead flow cytometry, Alexa488-MEK5; Mitogen-activated protein kinase kinase kinase 3 (Homo sapiens), Q99759; bead-based flow cytometry, Alexa488-MEK5 binding to MEKK3; actives lie on both sides; 0 = blocked by unlabeled MEK5, 100 = vehicle; binding response (% of control), % at 10 µM; actives 1.4% (n = 290,000);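 active = binding response more than 3 SD above or below the average of its plate-row segment, actives on both sides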;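 note: Alexa488 bead fluorescence after subtracting the streptavidin-only scavenger bead signal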
Target sequence (Q99759 whole entry, looked up): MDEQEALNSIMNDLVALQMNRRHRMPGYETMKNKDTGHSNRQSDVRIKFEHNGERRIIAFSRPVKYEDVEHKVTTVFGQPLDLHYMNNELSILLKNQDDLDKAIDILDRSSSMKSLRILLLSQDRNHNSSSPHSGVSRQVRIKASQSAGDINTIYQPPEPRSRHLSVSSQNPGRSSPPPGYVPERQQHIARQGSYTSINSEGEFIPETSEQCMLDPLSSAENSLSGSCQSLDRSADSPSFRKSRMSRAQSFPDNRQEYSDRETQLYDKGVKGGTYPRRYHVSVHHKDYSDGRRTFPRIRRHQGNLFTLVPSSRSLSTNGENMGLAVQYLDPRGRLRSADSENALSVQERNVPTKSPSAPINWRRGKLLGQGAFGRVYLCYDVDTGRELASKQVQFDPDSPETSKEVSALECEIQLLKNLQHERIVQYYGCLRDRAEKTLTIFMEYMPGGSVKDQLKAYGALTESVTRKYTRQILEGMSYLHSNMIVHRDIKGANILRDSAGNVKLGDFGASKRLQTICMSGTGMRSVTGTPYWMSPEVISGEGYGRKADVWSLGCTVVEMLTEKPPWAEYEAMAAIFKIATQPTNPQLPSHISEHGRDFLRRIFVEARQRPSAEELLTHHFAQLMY
GRK2 inh = compounds blocking aptamer binding on GRK2 – biochemical, human GRK2, bead flow cytometry, HTS, primary screen; Beta-adrenergic receptor kinase 1 (Homo sapiens), P25098; FAM-aptamer displacement from GRK2; inhibition of aptamer binding, % at 10 µM; actives 0.59% (n = 330,000);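 active = inhibition of aptamer binding above 40%, roughly 3 SD of noise, on plates passing a quality check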;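 note: median bead fluorescence of bound FAM aptamer so fluorescent compounds give negative values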
MEKK2wt confirm = modulators of MEK5 binding to wildtype MEKK2, confirmation, biochemical, single concentration, multiplex bead flow cytometry | shares compounds with MEKK3 PB1 HTS | actives 2.4% (n = 5,900) | binding response (% of control), % at 10 µM | Alexa488-MEK5 binding to MEKK2 WT; actives lie on both sides; in the data active = binding response below about 16% or above about 210%; inactive = in between
MEKK2mut confirm = mutant MEKK2 PB1-MEK5 binding signal retest – biochemical, single concentration, multiplex bead flow cytometry, confirmation; actives 2% (n = 5,900); Alexa488-MEK5 binding to MEKK2 mutant; percent response, % at 10 µM; shares compounds with MEKK3 PB1 HTS; in the data active = percent response mostly above about 71%, no sharp cut-off; inactive = mostly below about 38%;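 note: higher means compound restores mutant binding toward wildtype level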
MEKK3-MEK5 inh = MEKK3 wild-type PB1 binding to MEK5, inhibitors, confirmation, biochemical, bead multiplex flow cytometry, single concentration, wildtype; shares compounds with MEKK3 PB1 HTS; Alexa488-MEK5 binding to MEKK3; active compounds read low; binding response (% of control), % at 10 µM; actives 1.8% (n = 5,900); AID 1894, 2009;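 active = binding response below 72% of control, or above a set upper limit, though filed actives all read lower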;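 note: 100% = DMSO only wells and 0% = binding blocked by excess unlabeled MEK5; lower values mean stronger disruption of MEK5 binding to MEKK3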
The depositor's hits bear a star; . = not tested or not shown; [ ] = remark or other dose. Compounds with a hit are over-represented: about 2.5% of the library has one in this group of screens.

SMILES | MEKK2 WT-MEK5 | MEKK2mut PB1 HTS | MEKK3 PB1 HTS | GRK2 inh | MEKK2wt confirm | MEKK2mut confirm | MEKK3-MEK5 inh
COc1ccc(C(=O)NCC(=O)OCC(=O)N2CCc3ccccc32)cc1 | 89 | -7 | 92 | 0 | . | . | .
Cc1ccccc1SCC(=O)NCCCn1ccnc1 | 108 | -4 | 104 | 0 | . | . | .
Cc1ccc(N/C=C2\C(=O)N(c3ccc(F)cc3F)C(c3cccnc3)S2(=O)=O)cc1 (stereo not given) | 113 | 27 | 131* | 3 | 104 | 0 | 101
CN(Cc1ccc(C#CCCO)cc1)CC1CCCN(CCc2ccc(Cl)cc2)C1 (stereo not given) | 154* | 21 | 110 | 0 | 121 | 20 | 100
O=C(NCc1ccc2c(c1)OCO2)c1ccccn1 | 105 | 5 | 105 | 0 | . | . | .
CC1CCCCC1NC(=O)c1nn(C)c2c1CS(=O)(=O)c1ccccc1-2 (stereo not given) | 95 | -4 | 94 | 0 | . | . | .
COCCCn1c(SCc2nnc(-c3ccccc3)o2)nc2sc3c(c2c1=O)CCC3 | 109 | 4 | 110 | 2 | . | . | .
Cc1cccc2nc(C(=O)Nc3cccc(C(=O)NC4CC4)c3)cn12 | . | . | . | 4 | . | . | .
NC(=O)CSc1nc2cc(S(=O)(=O)N3CCOCC3)ccc2o1 | . | . | . | 0 | . | . | .
Cc1cccn2c(NC(=O)c3cccs3)c(-c3ccccc3)nc12 | 107 | 1 | 138* | 0 | 101 | 3 | 104
CCOc1cc(CNCCc2ccc(S(N)(=O)=O)cc2)cc(Cl)c1OCc1ccccc1 | 206* | 36* | 105 | 0 | 130 | 16 | 103
CC(C)S(=O)(=O)c1csc(NC(=O)Nc2cccc([N+](=O)[O-])c2)c1Cl | 97 | -1 | 97 | 1 | . | . | .
Cc1ccc(S(=O)(=O)NCc2ccccc2)cc1 | 96 | -3 | 103 | . | . | . | .
O=C(Cc1csc(Nc2nc(=S)[nH]c3ccccc23)n1)NCCCN1CCN(c2ccccc2F)CC1 | 147* | -2 | 110 | 0 | 153 | 31 | 102
Nc1ccc(OCCCc2c(N)nc(N)nc2N)cc1 | 110 | 8 | 82*[inhibitor] | 0 | 120 | 13 | 95
Cc1cc(NC(=O)c2cc(-c3ccccc3)on2)n(-c2ccccc2)n1 | 101 | 3 | 106 | 0 | . | . | .
O=S(=O)(Nc1ccc2c(c1)OCO2)c1cccs1 | 128 | 8 | 132* | 4 | 104 | 3 | 108
Brc1cc(Cc2nnc(-c3ccccc3)o2)c(Br)s1 | 64 | -48 | 64 | 0 | . | . | .
CCn1cc(C(=O)NCc2ccc3c(c2)OCO3)c(=O)c2cc(F)c(N3CCN(C)CC3)cc21 | 138* | 12 | 105 | 0 | 114 | 7 | 106
CC(=O)OCC1=C(C(=O)O)N2C(=O)C(NC(=O)c3ccc(F)cc3)C2SC1 (stereo not given) | 120 | 1 | 139* | 2 | 107 | 5 | 108
COc1ccc(C2=NOC(C(=O)O)C2)cc1 (stereo not given) | 94 | -2 | 91 | 4 | . | . | .
COc1cc(/C=N/N2CCOCC2)ccc1OC(=O)c1ccco1 | 52 | -17 | 49*[inhibitor] | 6 | 95 | -7 | 98
C=CCn1c(C)c(/C=C/c2cc[n+](C)cc2)c2ccccc21 | 94 | 62* | 113 | 0 | 116 | -2 | 98

Screening results: PubChem, NMMLSC
